Common to all, as to parameters: scale not given: direction of the effect not stated beside the values
Test [1] concerns the target Protein translocase subunit SecA (Escherichia coli (strain K12)) (UniProt P10408). Briefly: Assay to Identify E. coli SecA ATPase Inhibitors. It is filed as functional. Conditions: 30 µM.
The target in test [2] is T1, Ubiquitin-activating enzyme e1, putative (Leishmania donovani (strain BPK282A1)) (UniProt E9BSI1).
T1 sequence (whole entry): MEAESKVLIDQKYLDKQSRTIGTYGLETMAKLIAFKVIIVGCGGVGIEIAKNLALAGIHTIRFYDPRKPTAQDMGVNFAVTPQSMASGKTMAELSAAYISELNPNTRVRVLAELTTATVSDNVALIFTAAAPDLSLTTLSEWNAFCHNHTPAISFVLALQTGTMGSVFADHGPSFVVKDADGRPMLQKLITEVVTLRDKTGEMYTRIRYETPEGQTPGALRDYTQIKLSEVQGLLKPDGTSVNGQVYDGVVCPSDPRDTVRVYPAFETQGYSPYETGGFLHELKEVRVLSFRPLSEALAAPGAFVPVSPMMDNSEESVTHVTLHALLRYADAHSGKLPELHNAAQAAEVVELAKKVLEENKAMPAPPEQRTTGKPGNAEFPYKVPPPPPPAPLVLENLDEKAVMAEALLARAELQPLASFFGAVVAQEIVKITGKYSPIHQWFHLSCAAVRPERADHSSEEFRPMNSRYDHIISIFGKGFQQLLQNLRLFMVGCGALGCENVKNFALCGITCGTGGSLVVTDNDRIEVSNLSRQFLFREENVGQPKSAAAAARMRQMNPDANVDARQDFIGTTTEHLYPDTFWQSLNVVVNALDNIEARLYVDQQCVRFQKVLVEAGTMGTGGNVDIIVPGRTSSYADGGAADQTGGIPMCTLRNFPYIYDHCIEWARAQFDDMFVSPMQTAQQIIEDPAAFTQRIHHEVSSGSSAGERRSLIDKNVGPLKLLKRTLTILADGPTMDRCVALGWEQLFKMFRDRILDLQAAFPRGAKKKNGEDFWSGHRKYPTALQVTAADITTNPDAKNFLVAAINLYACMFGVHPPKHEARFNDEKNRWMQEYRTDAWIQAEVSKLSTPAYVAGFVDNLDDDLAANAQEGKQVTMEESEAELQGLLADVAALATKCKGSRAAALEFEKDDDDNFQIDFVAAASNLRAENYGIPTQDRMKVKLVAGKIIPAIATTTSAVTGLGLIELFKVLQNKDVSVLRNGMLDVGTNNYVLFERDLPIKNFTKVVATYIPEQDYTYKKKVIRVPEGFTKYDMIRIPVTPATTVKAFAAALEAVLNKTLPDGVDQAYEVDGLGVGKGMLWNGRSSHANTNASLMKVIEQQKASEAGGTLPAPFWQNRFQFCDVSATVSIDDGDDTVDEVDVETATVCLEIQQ
Put plainly: Leishmania donovani Ubiquitin Activating Enzyme (LdE1). It is filed as functional. Conditions: 30 µM.

Test [3] addresses AMP-activated protein kinase, AMPK (Homo sapiens) (UniProt P54646+O43741+P54619+Q9UGJ0+Q9Y478+Q13131+Q9UGI9). Put plainly: AMP-dependent Kinase enzyme assay. An in vitro enzyme assay that detects ADP turnover that is directly proportional to AMPK activity. This uses naive AMPK that is activated during the assay with MK-8722. It is filed as functional. As to conditions: 30 µM.
Test [4] has as its target Sialic acid-binding Ig-like lectin 9 (Homo sapiens) (UniProt Q9Y336). Briefly: Hs-Siglec9 ALPHAscreen SOP 20170721. Conditions: 10 µM. A general note: Alpha assays give light when donor and acceptor beads are brought close together.
Another test deals with Trypanosoma cruzi. Briefly: Trypanosoma cruzi phosphomannomutase and mannose-1-phosphate guanylyltransferase assay. The format is functional. As to conditions: 10 µM.
Test [5] concerns the target T2, Arginase-2, mitochondrial (Homo sapiens) (UniProt P78540).
T2 sequence (whole entry): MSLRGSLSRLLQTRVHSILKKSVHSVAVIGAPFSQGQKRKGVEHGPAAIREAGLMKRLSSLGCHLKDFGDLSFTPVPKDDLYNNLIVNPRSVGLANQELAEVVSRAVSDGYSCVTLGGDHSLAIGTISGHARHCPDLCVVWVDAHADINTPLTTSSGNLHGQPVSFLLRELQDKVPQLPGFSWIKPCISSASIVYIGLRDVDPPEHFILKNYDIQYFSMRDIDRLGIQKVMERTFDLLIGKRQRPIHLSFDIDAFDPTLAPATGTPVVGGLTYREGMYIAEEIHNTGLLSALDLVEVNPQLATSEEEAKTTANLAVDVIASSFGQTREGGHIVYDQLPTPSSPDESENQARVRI
Put plainly: in vitro enzyme assay to detect the production of urea directly proportional to the activity of Arginase II. Note: in the data most compounds retested in dose-response had high values. The format is functional. Conditions: 33.3 µM.

Test [6] has as its target T3, Proteasome subunit beta (Trypanosoma cruzi) (UniProt O96673).
T3 sequence (whole entry): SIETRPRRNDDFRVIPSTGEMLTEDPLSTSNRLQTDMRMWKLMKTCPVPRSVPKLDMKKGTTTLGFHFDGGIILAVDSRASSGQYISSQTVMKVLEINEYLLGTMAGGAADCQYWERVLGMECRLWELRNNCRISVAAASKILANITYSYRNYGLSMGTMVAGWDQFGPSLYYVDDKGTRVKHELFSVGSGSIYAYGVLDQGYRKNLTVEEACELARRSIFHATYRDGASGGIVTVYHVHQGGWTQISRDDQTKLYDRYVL
Briefly: Trypanosoma cruzi proteasome chymotrypsin-like activity (TcProtChymo) assay. Note: in the data most compounds retested in dose-response had high values. It is filed as functional. Conditions: 9.37 µM.

A further test is filed under the species Homo sapiens. Briefly: To identify inhibition of the IFN signalling (Jak-Stat) pathway via expression of an eGFP reporter gene under the control of an IFN-stimulated response element (ISRE) containing MxA promoter. The format is functional. Conditions: 30 µM. (In general: Reporter assays use an easily measured gene product as a stand-in for the process of interest.)

In test [7] the target is T4, Tyrosyl-tRNA synthetase, putative (Trypanosoma cruzi (strain CL Brener)) (UniProt Q4DSP6).
T4 sequence (whole entry): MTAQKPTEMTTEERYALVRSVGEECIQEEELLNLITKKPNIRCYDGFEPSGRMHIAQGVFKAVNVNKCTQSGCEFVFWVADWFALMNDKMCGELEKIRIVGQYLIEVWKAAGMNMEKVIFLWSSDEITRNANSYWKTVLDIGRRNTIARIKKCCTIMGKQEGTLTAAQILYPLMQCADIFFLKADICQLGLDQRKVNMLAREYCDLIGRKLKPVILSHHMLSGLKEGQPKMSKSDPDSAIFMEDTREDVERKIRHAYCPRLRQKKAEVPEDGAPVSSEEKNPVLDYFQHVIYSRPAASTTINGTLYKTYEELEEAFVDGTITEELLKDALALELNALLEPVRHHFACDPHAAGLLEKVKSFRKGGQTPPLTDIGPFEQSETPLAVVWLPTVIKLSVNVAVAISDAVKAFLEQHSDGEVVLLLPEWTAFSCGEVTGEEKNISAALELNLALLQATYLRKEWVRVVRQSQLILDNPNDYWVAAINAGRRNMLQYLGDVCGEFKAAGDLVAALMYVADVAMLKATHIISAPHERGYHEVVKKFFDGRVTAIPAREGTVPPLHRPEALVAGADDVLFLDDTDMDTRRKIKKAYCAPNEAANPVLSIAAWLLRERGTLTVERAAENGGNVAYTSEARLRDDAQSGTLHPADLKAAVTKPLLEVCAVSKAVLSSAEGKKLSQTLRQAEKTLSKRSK
Put plainly: Trypanosoma cruzi tyrosyl tRNA synthetase (TcYRS) _High Tyrosine SOP. Note: in the data most compounds retested in dose-response had high values. The format is functional. As to conditions: 30 µM.

Test [8] addresses T4, Tyrosyl-tRNA synthetase, putative (Trypanosoma cruzi (strain CL Brener)). Put plainly: Trypanosoma cruzi tyrosyl tRNA synthetase (TcYRS) SOP. The format is functional. As to conditions: 30 µM.
The target in test [9] is Chromo domain-containing protein 1 (Saccharomyces cerevisiae (strain ATCC 204508 / S288c) (Baker's yeast)) (UniProt P32657). Briefly: ScCHD-1 Enzyme Inhibition Assay. Note: in the data most compounds retested in dose-response had high values. It is filed as functional. Conditions: 30 µM.
Chain of Chromo domain-containing protein 1 (Saccharomyces cerevisiae (strain ATCC 204508 / S288c) (Baker's yeast)) (P32657 whole entry, the tested form may be a part): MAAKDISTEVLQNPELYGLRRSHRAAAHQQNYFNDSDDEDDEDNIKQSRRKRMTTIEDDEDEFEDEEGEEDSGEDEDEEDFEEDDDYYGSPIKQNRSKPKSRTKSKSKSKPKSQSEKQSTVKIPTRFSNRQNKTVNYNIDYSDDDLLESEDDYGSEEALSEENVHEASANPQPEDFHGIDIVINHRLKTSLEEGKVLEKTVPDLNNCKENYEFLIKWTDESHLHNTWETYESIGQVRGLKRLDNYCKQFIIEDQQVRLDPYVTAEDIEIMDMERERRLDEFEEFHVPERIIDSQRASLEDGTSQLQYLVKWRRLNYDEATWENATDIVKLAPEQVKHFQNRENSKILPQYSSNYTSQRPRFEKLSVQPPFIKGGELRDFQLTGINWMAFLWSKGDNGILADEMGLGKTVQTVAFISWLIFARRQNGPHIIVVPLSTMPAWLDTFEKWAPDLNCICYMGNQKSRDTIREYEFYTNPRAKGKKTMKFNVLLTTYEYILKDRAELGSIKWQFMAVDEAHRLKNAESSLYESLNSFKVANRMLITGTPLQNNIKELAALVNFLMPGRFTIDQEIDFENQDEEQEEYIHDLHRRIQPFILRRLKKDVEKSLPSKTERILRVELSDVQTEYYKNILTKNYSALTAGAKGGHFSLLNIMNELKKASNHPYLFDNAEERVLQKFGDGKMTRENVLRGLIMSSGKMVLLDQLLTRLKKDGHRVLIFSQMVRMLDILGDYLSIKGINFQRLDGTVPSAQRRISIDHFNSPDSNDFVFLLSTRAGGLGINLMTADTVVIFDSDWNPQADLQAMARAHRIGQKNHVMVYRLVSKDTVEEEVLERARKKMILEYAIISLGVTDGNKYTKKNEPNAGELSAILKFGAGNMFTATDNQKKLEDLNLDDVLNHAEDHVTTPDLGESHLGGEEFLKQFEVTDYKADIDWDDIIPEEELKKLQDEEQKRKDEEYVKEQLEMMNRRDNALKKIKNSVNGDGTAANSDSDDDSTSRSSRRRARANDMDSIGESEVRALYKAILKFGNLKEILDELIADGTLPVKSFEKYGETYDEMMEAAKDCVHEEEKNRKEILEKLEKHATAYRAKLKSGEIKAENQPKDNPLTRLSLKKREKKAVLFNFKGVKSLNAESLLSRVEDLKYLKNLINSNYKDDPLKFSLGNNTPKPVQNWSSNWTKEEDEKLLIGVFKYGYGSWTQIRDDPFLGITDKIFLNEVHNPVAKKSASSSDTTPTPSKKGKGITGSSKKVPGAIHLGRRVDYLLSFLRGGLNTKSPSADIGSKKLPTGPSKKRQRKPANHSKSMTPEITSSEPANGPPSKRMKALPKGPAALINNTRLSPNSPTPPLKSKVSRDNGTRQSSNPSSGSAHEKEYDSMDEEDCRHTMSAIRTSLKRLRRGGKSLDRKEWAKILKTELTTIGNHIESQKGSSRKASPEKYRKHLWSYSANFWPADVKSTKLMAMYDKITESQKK

For some assays here: Potency and affinity values are given separately.

Chain of Protein translocase subunit SecA (Escherichia coli (strain K12)) (P10408 whole entry): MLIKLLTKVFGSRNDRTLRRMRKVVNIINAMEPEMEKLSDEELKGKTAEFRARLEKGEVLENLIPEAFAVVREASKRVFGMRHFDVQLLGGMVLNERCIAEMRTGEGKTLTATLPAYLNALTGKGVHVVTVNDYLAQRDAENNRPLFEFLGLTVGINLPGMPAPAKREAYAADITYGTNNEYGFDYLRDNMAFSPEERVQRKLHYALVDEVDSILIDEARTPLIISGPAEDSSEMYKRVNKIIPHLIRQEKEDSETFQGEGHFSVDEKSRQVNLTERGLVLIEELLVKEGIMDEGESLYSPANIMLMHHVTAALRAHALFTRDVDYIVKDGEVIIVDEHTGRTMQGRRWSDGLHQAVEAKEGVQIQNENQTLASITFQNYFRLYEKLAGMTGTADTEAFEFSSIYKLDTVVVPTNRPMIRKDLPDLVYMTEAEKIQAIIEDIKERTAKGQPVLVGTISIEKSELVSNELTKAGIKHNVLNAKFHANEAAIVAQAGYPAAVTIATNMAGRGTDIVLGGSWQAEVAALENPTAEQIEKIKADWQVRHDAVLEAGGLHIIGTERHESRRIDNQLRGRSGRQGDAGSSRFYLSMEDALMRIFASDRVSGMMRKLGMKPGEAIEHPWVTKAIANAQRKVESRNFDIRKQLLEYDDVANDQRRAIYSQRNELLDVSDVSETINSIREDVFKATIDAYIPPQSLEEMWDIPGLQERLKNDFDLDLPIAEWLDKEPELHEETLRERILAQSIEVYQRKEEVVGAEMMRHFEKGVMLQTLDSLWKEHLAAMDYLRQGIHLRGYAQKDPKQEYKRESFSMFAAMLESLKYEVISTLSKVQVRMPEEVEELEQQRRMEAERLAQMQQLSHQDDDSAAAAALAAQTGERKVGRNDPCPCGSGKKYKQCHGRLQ
Chain of Sialic acid-binding Ig-like lectin 9 (Homo sapiens) (Q9Y336 whole entry): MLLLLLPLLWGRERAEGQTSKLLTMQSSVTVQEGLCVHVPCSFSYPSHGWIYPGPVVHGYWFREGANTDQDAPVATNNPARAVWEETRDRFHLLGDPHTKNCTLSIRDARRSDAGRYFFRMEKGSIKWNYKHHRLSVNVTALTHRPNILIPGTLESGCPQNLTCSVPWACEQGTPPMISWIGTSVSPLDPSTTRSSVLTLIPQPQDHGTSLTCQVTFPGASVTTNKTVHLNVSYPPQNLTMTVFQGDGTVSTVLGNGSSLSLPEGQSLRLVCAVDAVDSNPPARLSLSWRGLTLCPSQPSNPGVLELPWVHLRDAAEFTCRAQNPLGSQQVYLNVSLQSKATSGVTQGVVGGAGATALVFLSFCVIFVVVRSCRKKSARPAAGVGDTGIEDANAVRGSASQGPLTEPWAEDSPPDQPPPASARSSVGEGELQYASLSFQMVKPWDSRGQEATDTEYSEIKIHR

With `Cc1[nH]c(=O)[nH]c(=O)c1CN1CCCC(CCc2c(F)cccc2F)C1` (stereo not given), the Percent Effect in test [1] is -0.639%; in test [2], 8.11%; in test [3], -5.43%; in test [4], 13.8%; with Trypanosoma cruzi it was 1.16%; in [5] it was 1.91%. The Percent Effect is 9.14% in test [6]; 5.92% in the test filed under Homo sapiens; 3.7% in [7]; -9.76% in test [8]; -1.15% in test [9].
`CC(=O)N1CCC(CN2CCN(Cc3nccn3C)C(C)C2)CC1` (stereo not given): the Percent Effect in test [1] was -0.614%; in [2], 18.9%; in test [3] it was -4.02%; in test [4], -8.56%; in the test on Trypanosoma cruzi, -2.14%; in test [5] it was 4.25%. In addition, the Percent Effect in test [6] is 14.5%; in the test listed under Homo sapiens it was 17.6%; in test [7], 9.9%; in test [8] it was 15.8%; in test [9], -2.18%.
As to `Cc1ncc(C(=O)N2C[C@H]3CC[C@@H]2CN(S(=O)(=O)N(C)C)C3)c(C)n1`, the Percent Effect was -2.89% in [1]; 16% in test [2]; -1.8% in [3]; 16.2% in test [4]; 2.82% with Trypanosoma cruzi; 27.6% in [5]. In addition, the Percent Effect in [6] was 17.3%; in the test filed under Homo sapiens, 1.16%; in test [7], 7.1%; in test [8], 16.1%; in [9], -6.2%.
As for `COC(=O)CS(=O)(=O)CCC(=O)N1CCCC1c1ccsc1` (stereo not given), the Percent Effect was -3.22% in test [1]; 6.94% in [2]; -5.88% in test [3]; 21.4% in test [4]; 2.82% in the test on Trypanosoma cruzi; -2.21% in [5]. Also, the Percent Effect was 5.44% in test [6]; -6.88% in the test listed under Homo sapiens; 5.26% in test [7]; 7.69% in [8]; -2.96% in test [9].
In the case of `O=C(NCCc1ccncc1)C1CCN(Cc2ccco2)CC1`, the Percent Effect in test [1] is -7.38%; in [2], -2.67%; in test [3] it was -2.38%; in [4], -3.22%; in the test with Trypanosoma cruzi, -6.52%; in test [5], -2.6%. The Percent Effect in [6] was 12.7%; in the test filed under Homo sapiens, 25.9%; in test [7], -1.64%; in [8], 1.24%; in test [9], -7.8%.
Regarding `CCS(=O)(=O)N1C[C@H]2CN(Cc3cccnc3)C(=O)[C@H]2C1`, the Percent Effect is -1.39% in [1]; 2.7% in test [2]; 0.503% in test [3]; 1.84% in test [4]; -6.25% with Trypanosoma cruzi; 0% in test [5]. Also, the Percent Effect came to 10.9% in test [6]; 19.2% in the test filed under Homo sapiens; 4.95% in test [7]; 6.1% in test [8]; 1.54% in [9].
Turning to `c1ccc(OCC2CC3(CCN(Cc4ccncc4)CC3)CO2)nc1` (stereo not given), the Percent Effect is -3.46% in test [1]; 9.33% in [2]; 6.58% in test [3]; 5.09% in test [4]; -4.13% in the test on Trypanosoma cruzi; -4.4% in test [5]. Also, the Percent Effect in [6] was 12.2%; in the test filed under Homo sapiens, -5.36%; in test [7], 2.12%; in test [8] it was 7.69%; in test [9] it was -5.62%.
In the case of `CCC(NC(=O)C1CCN(S(C)(=O)=O)CC1)c1ccc(OC)c(C)c1` (stereo not given), the Percent Effect in test [1] is -0.552%; in [2] it was 2.6%; in test [3], 0.574%; in test [4], 27.4%; with Trypanosoma cruzi it was 4.03%; in [5] it was -4.14%. The Percent Effect in [6] is 15.3%; in the test listed under Homo sapiens it was -3.86%; in test [7], 2.15%; in test [8] it was 1.24%; in test [9], 120%.
With `Cc1ccc(S(=O)(=O)NCCNC(=O)c2ccoc2)cc1F`, the Percent Effect in test [1] was -4.47%; in test [2] it was 13.3%; in test [3], 4.57%; in [4] it was 12.1%; in the test on Trypanosoma cruzi, 5.75%; in [5], 5.21%. The Percent Effect in test [6] worked out at 15.5%; in the test listed under Homo sapiens it was 16.4%; in test [7] it was 3.83%; in [8], 13.6%; in [9] it was 86.1%.
On to `Cc1ccc(C2CCCCCN2Cc2cn(C)nc2C)cc1` (stereo not given), for which the Percent Effect in test [1] is -2.53%; in [2] it was 5.2%; in test [3], 1.3%; in test [4], 6.91%; in the test with Trypanosoma cruzi it was 4.83%; in test [5], 1.94%. For the same molecule, the Percent Effect in test [6] is 5.92%; in the test listed under Homo sapiens, -15%; in test [7] it was 8.47%; in [8], 19.2%; in test [9] it was -11.2%.
